Data published in the supplement of paper PMC4894684.
Where a name gives a salt, the structure may show the parent alone. ± gives the standard deviation of the averaged measurements.

Test system: Toxoplasma gondii RH (in HFF)
Experiment: parasite growth relative to the screen mean (all compounds = 100%); higher = less inhibition of parasite growth
Details: 5 µM; 72 h; oxygen 21 %
Summary of the method: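 Values give growth relative to the screen mean. The screen mean (all compounds) is set at 100%, and two screens were averaged. Compounds at 5 µM final were placed on confluent human foreskin fibroblasts, which were infected within 2 h with RH β-Gal–GFP Toxoplasma (MOI 1:5) and kept 72 h at 21% O2 before a CPRG β-Gal readout against in-plate standard curves.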

SMILES	parasite growth [%]
COc1ccc(-n2[nH]c3c4c(ncc3c2=O)CCCCC4)cc1	105 ± 28
Cc1c[nH]c(=O)n(CCCN2CCN(c3ccccc3OCC(F)(F)F)CC2)c1=O	116 ± 6.9
O=C1OC(OC(=O)c2cccnc2Nc2cccc(C(F)(F)F)c2)c2ccccc21 (centres undefined) [Talniflumate]	113 ± 28
COc1cc(OC)c(C(=O)CCCCN2CCC3(CC2)NC(=O)NC3=O)cc1NS(=O)(=O)c1ccc(C(F)(F)F)cc1	109 ± 11
CCCOc1ccccc1-c1nc2[nH]nnc2c(=O)[nH]1 [Zaprinast]	98.3 ± 14
O=C(NCCCN1CCCCCC1)C(c1ccccc1)C1CCCCC1 (centres undefined)	83 ± 2.4
O=C(/C=C/c1ccc(O)c(O)c1)O[C@H](Cc1ccc(O)c(O)c1)C(=O)O [Rosmarinic acid]	110 ± 5.5
CC1(C)CCC(C)(C)c2cc(C3(c4ccc(C(=O)O)cc4)OCCO3)ccc21	115 ± 34
FC(F)(F)c1ccc(/C=C/c2nc(COc3ccc(CCCCn4ccnn4)cc3)co2)cc1	36 ± 14
COc1ccc(C2CC(c3c(O)cc(C)oc3=O)=NCCS2)c(OC)c1 (centres undefined)	69.6 ± 9.3
CC(C)C(=O)c1c(C(C)C)nn2ccccc12 [Ibudilast]	75.7 ± 12
CCOC(=O)c1c(C)[nH]c2ccc3c(c12)CN1CCc2cc(OC)ccc2C1O3 (centres undefined)	16.8 ± 6.5
C[C@@H](CN1CC(=O)NC(=O)C1)N1CC(=O)NC(=O)C1 [Dexrazoxane hydrochloride]	102 ± 13
NS(=O)(=O)c1cccc2c1c([N+](=O)[O-])cc1nc(O)c(O)nc12 [NBQX disodium salt]	112 ± 14
CN1CCN(CCc2ccc(Cl)c(Cl)c2)CC1 [BD 1063 dihydrochloride]	50.9 ± 5.6
CCn1c(=O)[nH]c2cc(Cl)c(Cl)cc21	89.8 ± 61
CC(C1=C(CCN(C)C)Cc2ccccc21)c1ccccn1 (stereo in doubt) [(S)-(+)-Dimethindene maleate]	83.1 ± 56
COc1ccccc1N1CCN(CCN2C(=O)CC3(CCCC3)CC2=O)CC1 [BMY 7378 dihydrochloride]	81.06 ± 0.29
COC(=O)Nc1ccc2[nH]cc(CCNC(C)=O)c2c1	81 ± 2.9
c1ccc2sc(N3CCN(Cc4ccc5c(c4)OCO5)CC3)nc2c1 [2-[1-(4-Piperonyl)piperazinyl]benzothiazole]	113 ± 20

SMILES	parasite growth [%]
CC#C[C@]1(O)CC[C@H]2[C@@H]3CCC4=CC(=O)CCC4=C3[C@@H](c3ccc(N(C)C)cc3)C[C@@]21C [Mifepristone]	135 ± 14
CSc1ccc2c(c1)C(N1CCN(C)CC1)Cc1ccccc1S2 (centres undefined) [Methiothepin maleate]	< 0
Oc1cc2c(c(Cl)c1O)CCNCC2c1ccccc1 (centres undefined)	103 ± 32
CCOc1cc(CC(=O)N[C@@H](CC(C)C)c2ccccc2N2CCCCC2)ccc1C(=O)O [Repaglinide]	150 ± 13
C[N+](C)(C)CC[N+]1(C)Cc2c(Cl)c(Cl)c(Cl)c(Cl)c2C1 [Chlorisondamine diiodide]	168 ± 14
N#C/C(=C\c1ccc(O)c(O)c1)C(=O)NCc1ccccc1	148 ± 13
Nc1ncnc2n[nH]c(Nc3ccc(F)cc3)c12	94.4 ± 26
O=C(O)Cn1c(C(=O)Nc2nc(-c3ccccc3Cl)cs2)cc2ccccc21	133 ± 2.8
CCOC(=O)c1ncc2[nH]c3cccc(OC(C)C)c3c2c1C	101 ± 26
C[C@H](NC[C@H](O)CP(=O)(O)CC1CCCCC1)c1ccc(Cl)c(Cl)c1	129 ± 36
C[N+]1(C)CCC(OC(=O)C(c2ccccc2)c2ccccc2)CC1	86.5 ± 39
O=C1CCc2cc(OCCCCc3nnnn3C3CCCCC3)ccc2N1 [Cilostazol]	74.6 ± 3.3
CCCn1c(=O)c(C)cn2nc(N)nc12	145 ± 2.1
OCC(CO)N[C@H]1C[C@](O)(CO)[C@@H](O)[C@H](O)[C@H]1O [Voglibose]	68.07 ± 0.24
CCn1ccnc1CC1COc2ccccc2O1 (centres undefined) [Imiloxan hydrochloride]	120 ± 7
C=C[C@@]1(C)CC(=O)[C@]2(O)[C@@]3(C)[C@@H](O)CCC(C)(C)[C@@H]3[C@H](O)[C@H](OC(C)=O)[C@@]2(C)O1 [Forskolin]	116 ± 2.3
NC(=O)OCC(COC(N)=O)c1ccccc1 [Felbamate]	85.9 ± 60
CCCCCCCCCCCCCCCCn1cc[n+](Cc2ccccc2)c1C	< 0
Cc1cc(Cn2cnc3c2CC(C(=O)O)N(C(=O)C(c2ccccc2)c2ccccc2)C3)ccc1N(C)C (centres undefined)	130 ± 23
